# Sampled rows, rich in hits. Any-hit rate of the full collection: about 2.5%.
# 697 NFkB inh: lowers PMA/ionomycin-induced NF-kB signal in 697 B cells; 697 B-cell NF-kB luciferase reporter, 16 h; inhibition, % at 4 µM; 330,000 tested, 0.33% active; in the data active = inhibition above about 35%
# KLF5 inh: kruppel-like factor 5 inhibition. 290,000 tested, 0.23% active. DLD-1 KLF5 promoter-luciferase reporter, luminescence. inhibition, % at 5 µM. AID 1700;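 active = inhibition above a per-plate limit of that plate's mean compound inhibition plus 3 SD, cut at about 60% in these data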;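 note: higher means less KLF5 promoter-driven luciferase light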
# aSyn UTR inh: MLPCN primary screen, SNCA 5' untranslated region; 300,000 tested, 0.82% active; inhibition, % (tested at 7.5 µM); AID 1813; alpha-synuclein 5'UTR reporter, inhibitor activity; in the data active = inhibition above about 60%;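 note: H4 neuroglioblastoma cells stably carrying SNCA 5'UTR luciferase fusion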
# TMEM16A inh: blocks the mouse calcium-activated chloride channel TMEM16A; Q8BHY3; HEK293 TMEM16A/YFP iodide influx fluorescence, ionomycin; normalized B-score (activity score, 25-100; higher = stronger inhibition) at 10 µM; 310,000 tested, 1.2% active; AID 588511;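 active = ratio plate-corrected score three or more library SD toward inhibition, starting fluorescence score within five deviations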;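 note: score derived from kinetic fluorescence span divided by baseline fluorescence per well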
# ANO1 activ: activators or potentiators of mouse TMEM16A chloride channel; Q8BHY3; HEK293 TMEM16A/YFP-H148Q/I152L, iodide quench fluorescence; active compounds read low; B-score at 10 µM; 340,000 tested, 0.3% active;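 active = fluorescence-ratio B-score plate-corrected deviation score at least 3 library SD below zero, with starting fluorescence score within 5 deviations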;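 note: channel opened by trigger with iodide after compound preincubation; score built on the fluorescence ratio of max minus min over baseline; more negative score means more quench and so TMEM16A activation or potentiation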
# Jurkat NFkB inh: lowers PMA/ionomycin-induced NF-kB signal in Jurkat cells | PMA/ionomycin-induced NF-kB luciferase reporter, luminescence | inhibition, % at 4 µM | 330,000 tested, 0.53% active | AID 435003; in the data active = inhibition above about 50%
# Numbers stand for hits; . = inactive; / = no result shown.
SMILES,697 NFkB inh,KLF5 inh,aSyn UTR inh,TMEM16A inh,ANO1 activ,Jurkat NFkB inh
CS(=O)(=O)Nc1ccc(C(=O)Nc2ccc3c(c2)OCO3)cc1,.,.,.,.,-10.2,.
Cc1cccc2cc(C#N)c(SCC(=O)N3CC(=O)Nc4ccccc43)nc12,.,.,110.3,.,.,.
CCCc1nc(NC(=O)c2ccccc2)nc(NC(=O)c2ccccc2)n1,.,.,.,.,.,.
Cc1cc2c(=O)n(Cc3ccco3)c(SCC(=O)c3ccc(Cl)s3)nc2s1,.,.,.,25,.,.
Cc1cc(N/N=C/c2ccc(O)c(C)c2O)nc(-c2ccccc2O)n1,/,.,87,.,.,/
CC1=C/C(=N\OS(=O)(=O)c2ccccc2)C(C(C)C)=CC1=O,/,.,/,.,-5,/
CCOC(=O)c1cnn(-c2ccccc2)c1NC(=O)c1ccc(C)cc1,.,.,.,25,.,.
CCOC(=O)CNC(=O)CSc1nnc(NC(=O)c2ccc3c(c2)OCO3)s1,.,.,.,.,.,.
CCOc1ccccc1C(=O)NCC(=O)NCCSc1ccc(Br)cc1,/,/,/,/,.,/
CCOc1cc(/C=C(/C#N)C(=O)Nc2ccc(O)cc2)cc(Br)c1O,.,.,83.7,.,.,.
CC1=NN(c2ccc(C)c(C)c2)C(=O)/C1=C\C=C\c1ccc([N+](=O)[O-])o1,.,.,78.2,.,.,.
C/C(=N\NC(=S)NC(C)C)c1ccccc1OC(F)F,.,.,.,.,-39,.
COc1ccc2c(c1)O[C@@H](c1cccc(C(F)(F)F)c1)[C@H](O)C2=O,.,.,62.4,.,.,.
O=C(Cc1c(Cl)cccc1Cl)NCCc1ccc(Cl)cc1,.,.,.,.,.,.
O=S(=O)(/N=S1\CC=CCN1S(=O)(=O)c1ccccc1)c1ccccc1 (stereo unspecified),/,/,/,/,.,/
COc1ccc(F)cc1CSc1nnnn1-c1ccc(O)cc1,.,.,.,25,.,.
CCCC(=Nc1ccccc1OC)C1=C(O)CC(c2ccccc2)CC1=O (stereo unspecified),.,.,.,.,.,.
CCCCCCCCCCCC(=O)c1c(O)cccc1O,.,.,.,100,.,.
O=C1N(Cc2cccc(Cl)c2)C[C@@H]2C[C@@H](c3c[nH]c4ccccc34)N3CCC[C@@]123,.,.,.,.,-4.64,.
CC(C(=O)NCc1ccccc1)n1cc([N+](=O)[O-])cn1 (stereo unspecified),.,.,.,.,.,.
C/C(=N\OCC(=O)Nc1ccc(F)c(F)c1F)c1cc2ccccc2o1,.,.,.,.,.,.
Cc1ccc(C(=O)Nc2ccc(Cl)cc2C(F)(F)F)c(Cl)c1,.,.,.,.,.,.
O=C(O)c1ccc(-c2noc(-c3cccc(Cl)c3)n2)cc1,.,/,/,/,.,.
Cc1onc(-c2ccccc2)c1C(=O)NC(=S)NNC(=O)c1ccc(O)cc1O,.,.,64.1,.,.,.
Cc1oc2c(C)c3oc(=O)c(CCC(=O)N4CCC(C(=O)NCCC(=O)O)(c5ccccc5)CC4)c(C)c3cc2c1C,.,.,.,.,.,.
SMILES,697 NFkB inh,KLF5 inh,aSyn UTR inh,TMEM16A inh,ANO1 activ,Jurkat NFkB inh
CC1CCCCC12NC(=O)N(CC(=O)OCc1cccc(F)c1)C2=O (stereo unspecified),.,/,/,/,-20,.
O=C1CCC[C@@H]2Cc3nc4ccc(Cl)cc4cc3[C@@H]3CCN1[C@H]23,/,/,/,/,.,/
CC(=O)N(c1ccc(Cl)cc1)c1cn(C(C)=O)c2ccccc12,.,.,.,.,.,.
CC(C)(C)OC(=O)COc1cc(OCC(=O)OC(C)(C)C)c2c(=O)cc(-c3ccccc3)oc2c1,.,.,/,100,.,.
COC(=O)Cc1ccc(NC(=S)NCCCN2CCOCC2)cc1,.,.,.,.,.,.
COc1ccccc1C(c1nnnn1C(C)(C)C)N1CCN(Cc2ccncc2)CC1 (stereo unspecified),.,.,.,.,/,.
CC(C)CC(=O)Nc1ccc(C(=O)NNC(=S)NC(=O)C2CCCCC2)cc1,.,.,66.6,.,.,.
N#C/C(=C\c1cn(Cc2ccccc2)c2ccccc12)C(=O)NCc1ccco1,.,.,68,.,.,.
CCOc1ccc(N2C(N)=NC(N)=NC2(C)C)cc1,.,.,66.2,.,.,.
Cc1ccc(-n2nc3ccc(N)cc3n2)cc1,.,.,.,.,.,.
Cc1ccc(/C=C/C(=O)c2c(C)nc3ccccn23)cc1,.,.,.,.,.,.
COc1ccc(/C=C(\NC(=O)c2ccc(C)cc2)C(=O)NCCCN2CCOCC2)cc1OC,.,.,.,.,.,.
CC1=NN(c2nc3ccccc3[nH]2)C(=O)/C1=C/N(C)C,.,.,/,.,.,.
OC(COc1ccc(OCC(O)CN2CCCCC2)cc1)CN1CCCCC1 (stereo unspecified),.,.,.,.,.,.
O=C(O)C(Cc1ccccc1)N1C(=O)/C(=C/c2cccc3ccccc23)SC1=S (stereo unspecified),/,.,/,100,/,/
Cc1cccc(NS(=O)(=O)c2ccc(C)c(C(=O)NCC(c3cccs3)N(C)C)c2)c1 (stereo unspecified),.,/,/,/,.,.
COc1ccc2c(c1OC)C(=O)N(c1cccc(C)c1)C2,.,.,.,.,.,.
CCn1cnc2sc(C(=O)N3CCN(Cc4ccc5c(c4)OCO5)CC3)c(C)c2c1=O,.,.,.,25,/,.
CC1=Nc2cc(C(=O)O)ccc2Sc2c(C)ccc(C)c21,.,.,.,.,.,.
O=C(COC(=O)c1ccc(O)cc1O)Nc1ccc2c(c1)OCCO2,.,/,/,/,-27.8,.
O=C(CSc1nc2ccccc2o1)Nc1cc(C(F)(F)F)ccc1N1CCOCC1,.,.,.,.,.,.
COCCNC(=O)c1cnn2c(C(F)(F)F)cc(-c3ccc(C)cc3)nc12,.,.,.,.,-5.24,.
O=C(Nc1ccn(Cc2ccc(Cl)cc2)n1)c1ccccc1,.,.,.,25,.,.
Cc1ccc(C(=O)Nc2ccc3c(c2)OCCO3)c(C)c1,.,64.9,73.5,.,.,.
Cn1c(CCC(=O)O)nc2cc(S(=O)(=O)N3CCCCC3)ccc21,.,/,/,/,.,.
O=C(Nc1cccnc1)c1sc2cccc(F)c2c1Cl,.,.,.,.,.,.
CC(=O)c1cccc(NC(=O)CN2C(=O)COc3ccc(S(=O)(=O)N4CCOCC4)cc32)c1,.,.,73,.,.,.

# From PubChem
